High-throughput results as filed in PubChem.
An excerpt weighted towards active compounds, which were near 1.2% of everything screened.
SRC3 inh – inhibitors of human steroid receptor coactivator 3 (SRC3) | inhibition, % at 3.6 µM | AID 588352 | HEK293 GAL4-SRC3 luciferase reporter, luminescence | 0.17% of 360,000 active | Q9Y6Q9;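 active = inhibition above a per-campaign cutoff, the mean of all compounds plus 3 SD, cut at about 60% in these data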;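 note: 0% = DMSO-treated cells and 100% = gossypol-treated cells at 36 µM; higher means less SRC3-driven luciferase light from the GAL4 reporter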
Gli-Sufu block – blocks Gli-Sufu signaling in a luciferase reporter; inhibition, % at 5 µM; Sufu-KO-LIGHT fibroblasts, Gli luciferase reporter luminescence; 0.74% of 340,000 active;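 active = inhibition above about 55%, limit read from the data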;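 note: 0% = DMSO-treated cells and 100% = wells with medium but no cells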
LRH-1 inv ag – suppresses constitutive activity of human LRH-1. AID 602396. O00482. HEK293T StAR-luciferase reporter, LRH-1 transfected, 24 h. 0.13% of 360,000 active. inhibition, % at 3.6 µM;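 active = inhibition above the mean inhibition of all tested compounds plus 3 SD, cut at about 73% in these data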;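 note: 0% = DMSO wells and 100% = reporter-only cells lacking LRH-1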
Target sequence (O00482 whole entry, looked up): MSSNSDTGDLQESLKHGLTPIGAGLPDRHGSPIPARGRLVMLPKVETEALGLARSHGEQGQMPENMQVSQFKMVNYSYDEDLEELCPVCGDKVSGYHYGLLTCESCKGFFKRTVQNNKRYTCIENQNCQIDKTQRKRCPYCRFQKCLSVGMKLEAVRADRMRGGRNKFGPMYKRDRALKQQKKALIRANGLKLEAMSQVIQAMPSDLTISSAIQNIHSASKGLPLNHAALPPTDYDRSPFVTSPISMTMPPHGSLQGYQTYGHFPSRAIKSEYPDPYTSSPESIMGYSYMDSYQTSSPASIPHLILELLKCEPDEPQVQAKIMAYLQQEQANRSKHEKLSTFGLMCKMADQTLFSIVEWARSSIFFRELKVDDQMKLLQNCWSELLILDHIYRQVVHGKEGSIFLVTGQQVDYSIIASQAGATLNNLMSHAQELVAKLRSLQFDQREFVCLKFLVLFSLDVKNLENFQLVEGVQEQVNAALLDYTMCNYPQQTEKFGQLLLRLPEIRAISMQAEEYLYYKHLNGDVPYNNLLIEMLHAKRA
COUP-TFII inh – blocks human COUP-TFII nuclear receptor; inhibition, % at 8.6 µM; HEK293T NGFI-A luciferase reporter, luminescence; 0.7% of 370,000 active; P24468;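 active = inhibition above a per-plate cutoff, mean inhibition of test wells between control levels plus 3 SD, cut at about 38% in these data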;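 note: cells cotransfected with COUP-TFII expression vector driving the NGFI-A reporter; 0% = median of COUP-TF2 test wells and 100% = reporter-only cells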
SRC2 inh – inhibits human steroid receptor coactivator 2; HEK293 GAL4-SRC2 luciferase reporter, luminescence; inhibition, % at 9 µM; Q15596; 0.17% of 370,000 active;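 active = inhibition above the mean inhibition of all tested compounds plus 3 SD, set per campaign, cut at about 52% in these data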;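 note: 0% = DMSO treated cells and 100% = cells given Gossypol at 36 µM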
SRC1 inh – inhibits human SRC1 coactivator. Q15788. inhibition, % at 3.6 µM. HEK293 GAL4-SRC1 luciferase reporter, luminescence. 0.12% of 360,000 active. AID 588354;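 active = inhibition above the campaign mean plus 3 SD, with each screening campaign given its own cutoff, cut at about 60% in these data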;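 note: 0% = DMSO treated cells and 100% = gossypol at 36 µM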
Gal4-VP16 ctr – VP16 inhibition counter-screen for COUP-TFII; shares compounds with COUP-TFII inh; HEK293 Gal4-VP16 luciferase reporter, luminescence; inhibition, % at 8.5 µM; 25% of 2,500 active; in the data active = inhibition above about 13%
COUP-TFII conf – COUP-TFII (NR2F2) inhibition, confirmation assay; shares compounds with COUP-TFII inh; HEK293 NGFI-A luciferase reporter, luminescence; inhibition, % at 8.5 µM; 45% of 2,500 active; AID 687008;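 active = mean inhibition over three repeats above a set limit taken from the earlier primary screen, cut at about 38% in these data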;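 note: 100% = cells given the luciferase reporter alone without the COUP-TF2 vector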
An asterisk follows results filed as active; x = no result given.

SMILES | SRC3 inh | Gli-Sufu block | LRH-1 inv ag | COUP-TFII inh | SRC2 inh | SRC1 inh | Gal4-VP16 ctr | COUP-TFII conf
O=C(NCc1cccnc1)/C(=C/c1ccc(-c2ccc(Cl)cc2)o1)S(=O)(=O)c1ccccc1 | 68* | 5 | 56 | 49* | 66* | 52 | 45* | 44*
CN(C)c1ccc(NC(=S)c2ccccn2)cc1 | 26 | 51 | -40 | 42* | 51 | -26 | 8 | 38*
O=S1(=O)c2c(NCc3ccco3)cccc2Oc2ccccc2CN1Cc1cn(Cc2ccccc2C(F)(F)F)nn1 | x | x | x | 6 | -25 | x | x | x
CC(=O)c1ccc(NC(=S)N2CC(C)CC(C)C2)cc1 (stereo not drawn) | -5 | 1 | -23 | -17 | -6 | 6 | x | x
Cc1cc(/C=C(\C#N)C(=O)Nc2ccccc2)c(C)n1-c1ccc(C(=O)O)cc1 | 9 | 4 | 3 | 0 | -2 | -8 | x | x
CC(C)c1cc(=O)oc2c3c4c(cc12)CCCN4CCC3 | 8 | -4 | 36 | 8 | -15 | 1 | x | x
O=c1c2cc3cccnc3nc2ncn1CCc1c[nH]c2ccccc12 | x | x | x | 44* | 16 | x | -4 | 3
CCOC(=O)N[C@@H](CC(C)C)C(=O)N1CCC[C@H]1C(=O)NCc1ccccc1 | x | x | x | 11 | 11 | x | x | x
O=C(Nc1nc(-c2ccccc2)cs1)c1ccccc1NS(=O)(=O)c1ccc(F)cc1 | 60 | 53 | 75* | 55* | 25 | 44 | -4 | 32
O=C(Nc1ccc(OCC(F)(F)C(F)F)c(C(F)(F)F)c1)c1ccccc1O | 29 | 26 | 34 | 69* | 26 | 36 | -29 | 26
CN1C(c2ccccc2)CC2CN(c3ccccc3)C(=O)C21 (stereo not drawn) | x | x | x | -19 | -20 | x | x | x
COC(=O)C1CCCN(C(=O)C2CCN(S(=O)(=O)c3cccs3)CC2)C1 (stereo not drawn) | x | x | x | 17 | -1 | x | x | x
COc1cc(CNc2ccc(CNc3ncn[nH]3)cc2)ccc1OCC(=O)NC(C)(C)C | 7 | 8 | 51 | 42* | 30 | -5 | 2 | 17
Cc1nc(N2CCN(Cc3ccc4c(c3)OCO4)CC2)c2oc3ccccc3c2n1 | 4 | -9 | 21 | 83* | 31 | -1 | -5 | 9
CSc1ccc(NC(=O)Nc2cccn(Cc3ccccc3F)c2=O)cc1 | -18 | -33 | -23 | 39* | -21 | -15 | -73 | -8
CCCCNC(=O)N1CCC(c2nc3ccc(Cl)cc3[nH]2)CC1 | x | x | x | 1 | 4 | x | x | x
COc1cccc(C2=Nn3c(nnc3-c3ccccc3O)SC2)c1 | 12 | 6 | 11 | -9 | -4 | 7 | x | x
Cc1ccccc1C(=O)Oc1ccccc1N1C(=O)C2CC=CCC2C1=O (stereo not drawn) | 27 | 9 | 6 | -1 | 1 | -6 | x | x
CC(C)(C)c1ccc(-c2cc(-c3ccccc3O)[nH]n2)cc1 | 32 | 32 | 15 | 37* | 14 | 28 | 2 | 51*
CC[n+]1c(/C=C(\C)SC)sc2ccccc21 | 4 | 4 | -3 | 4 | 13 | 6 | x | x
Cc1ccc(C(=O)C[n+]2ccc3ccccc3c2)cc1 | -17 | 14 | -50 | -38 | -22 | -28 | x | x
Cc1ccc(OCCN2CCN(C(=O)CCC(=O)Nc3nnc(C(C)C)s3)CC2)cc1 | 20 | -3 | 25 | 41* | 17 | 8 | -6 | 22
CCC(C)Oc1cc(-c2ccnc(Nc3cccc(Cl)c3)n2)ccn1 (stereo not drawn) | 13 | -8 | -5 | 2 | 6 | -22 | x | x
COc1ccccc1CCN1CCCC(CN(C)CC(C)(C)CO)C1 (stereo not drawn) | -3 | -8 | 2 | 7 | -23 | 5 | x | x
O=C(COc1ccc2ccccc2c1)Nc1ccncc1 | 3 | 4 | 9 | 47* | -25 | -20 | -24 | 8
SMILES | SRC3 inh | Gli-Sufu block | LRH-1 inv ag | COUP-TFII inh | SRC2 inh | SRC1 inh | Gal4-VP16 ctr | COUP-TFII conf
Cc1cc(OCC(=O)Nc2ccncc2)ccc1Cl | 10 | -14 | 18 | 20 | 13 | 0 | x | x
CC(C)c1ccc(CN2CCN(C(=O)CSc3nnnn3C3CC3)CC2)cc1 | 18 | 6 | 27 | 63* | 26 | 20 | 1 | 51*
Cc1ccc(C(=O)Nc2sc(C)c(-c3ccccc3)c2C(N)=O)cc1[N+](=O)[O-] | 60 | 66* | 43 | 56* | 49 | 51 | 27* | 84*
Cc1cc(C(=O)COC(=O)c2cccnc2Cl)c(C)n1CC1CCCO1 (stereo not drawn) | 61 | 41 | 41 | 63* | 47 | 58 | -22 | 56*
Cc1c2ccccc2cc[n+]1CCCS(=O)(=O)[O-] | -4 | -5 | 9 | -5 | 13 | 1 | x | x
O=C(N/N=C/c1sc(N2CCOCC2)nc1-c1ccccc1)c1cccc(S(=O)(=O)N2CCOCC2)c1 | 72* | 0 | 75* | 54* | 6 | 66* | 0 | 50*
C/C(=N/NC(=O)CN(c1ccccc1)S(=O)(=O)c1ccccc1)c1ccccc1O | 5 | 41 | 7 | 41* | 7 | 7 | -8 | 3
N#CCSc1nnc(-c2sc3ccccc3c2Cl)o1 | 15 | -11 | 12 | 53* | 0 | 13 | 5 | 44*
CCCOc1ccc(CSc2nc3ccccc3[nH]2)cc1 | -43 | 24 | -45 | 38* | -7 | -29 | -194 | -34
COc1ccccc1-n1c(SCC(=O)Nc2cc(C)on2)nc2c([nH]c3ccccc32)c1=O | 1 | 7 | 7 | -10 | 13 | 9 | x | x
CN(C)S(=O)(=O)c1cccc(C(=O)NCC(=O)NC2CCN(Cc3ccccc3)CC2)c1 | -24 | 8 | 1 | -6 | -20 | -3 | x | x
O=Nc1ccccn1 | x | x | x | -13 | -10 | x | x | x
